Test results from PubChem BioAssay AID504462 (Sanford-Burnham Center for Chemical Genomics, 2011).
In all, about 340,000 compounds went through this assay and about 1,700 (0.5%) were called active. The sample holds actives, similar compounds and a random draw of the others, so the mix is not that of the screen. No stated cut-off is given here; in the data, active means inhibition above about 40%; inactive means the rest.

Target: Cysteine protease ATG4B (Homo sapiens) (UniProt Q9Y4P1)
Experiment: blockers of ATG4B cysteine protease activity – biochemical, fluorescence, uHTS, primary screen (AID 504462)
Details: ATG4B cleavage of LC3-PLA2, NBD-HPC fluorescence, 1 h; at 8.33 µM; stronger effect = higher value

Chain of Cysteine protease ATG4B (Homo sapiens) (Q9Y4P1 whole entry, looked up): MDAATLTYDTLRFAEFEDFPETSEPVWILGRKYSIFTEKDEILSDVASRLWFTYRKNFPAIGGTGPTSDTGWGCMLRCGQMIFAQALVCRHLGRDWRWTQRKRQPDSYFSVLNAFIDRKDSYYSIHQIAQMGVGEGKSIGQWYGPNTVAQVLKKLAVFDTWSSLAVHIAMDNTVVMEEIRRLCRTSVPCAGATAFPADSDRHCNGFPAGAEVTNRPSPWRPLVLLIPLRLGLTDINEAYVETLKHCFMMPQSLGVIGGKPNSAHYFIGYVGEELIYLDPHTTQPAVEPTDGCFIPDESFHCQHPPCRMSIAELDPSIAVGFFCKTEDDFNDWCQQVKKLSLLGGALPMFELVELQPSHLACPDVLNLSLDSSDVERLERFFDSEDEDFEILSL

Structure (SMILES) | inhibition
CCN1CCN(C(=O)Cc2coc3cc(C)cc(C)c23)CC1 | -5.73% (inactive)
Cc1cc(OCc2cc(C(=O)O)oc2C)c2c3c(c(=O)oc2c1)CCCC3 | 48.7% (active)
CC(Cc1ccccc1)NCCC(c1ccccc1)c1ccccc1 (stereo not given) | -1.23% (inactive)
CCOC(=O)C1(CCc2ccccc2)CCN(Cc2ccco2)CC1 | -6.2% (inactive)
COC(=O)COc1cc(C)cc2oc(=O)c3c(c12)CCCC3 | -8.24% (inactive)
